Most compounds without a hit are left out; they make up all but 11% or so of the library.
PNC inhibitor – inhibitors of perinucleolar compartment assembly; AID 2417; PC3M PTB-GFP, PNC prevalence imaging, 16 h; active compounds read low; activity change (PNC), negative = inhibition, % at 10 µM; actives 3.1% (n = 140,000);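 active = readout at or below -70, meaning at least 70% loss of cells showing the perinucleolar compartment, a nuclear body marking cancer cells; inconclusive = readout between -30 and a set limit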;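 also: plate controls were DMSO wells for no effect and camptothecin positive control wells for full effect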
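PC3M cells stably expressing PTB-GFP, 750–1000 cells/well, treated 16 h at 37 °C with compound (23 nl of library stock), in duplicate. After paraformaldehyde fixation and Hoechst stain, imaged at 20x; PNC prevalence scored by image analysis.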
HPGD block – inhibitors of human 15-hydroxyprostaglandin dehydrogenase (HPGD). actives 4.3% (n = 150,000). Potency, µM, for inactives: top-dose activity change, negative = inhibition, hits mostly inhibitors. AID 894. purified HPGD, NADH fluorescence kinetic, PGE2 substrate; also: potency is read from the fitted curve at half-maximal effect
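20 nM HPGD preincubated 15 min at room temperature with compound in 50 mM Tris-HCl pH 8, 0.01% Tween 20. Started with 1 mM NAD+ and 30 uM prostaglandin E2; NADH fluorescence (360/450 nm) read 5 times over 30-s intervals, last minus first.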
ALDH1A1 inh – ALDH1A1 (human) enzyme inhibition | P00352 | Purified ALDH1A1, NADH fluorescence, propionaldehyde substrate | Potency, µM (titrated, usually from 75.3 µM), for the others: at the top dose activity, negative = inhibition, most hits filed as inhibitors | actives 7.3% (n = 220,000);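 also: potency is read from the fitted curve at half-maximal effect; plate controls were no enzyme wells and a reference inhibitor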
Target sequence (P00352 whole entry, looked up): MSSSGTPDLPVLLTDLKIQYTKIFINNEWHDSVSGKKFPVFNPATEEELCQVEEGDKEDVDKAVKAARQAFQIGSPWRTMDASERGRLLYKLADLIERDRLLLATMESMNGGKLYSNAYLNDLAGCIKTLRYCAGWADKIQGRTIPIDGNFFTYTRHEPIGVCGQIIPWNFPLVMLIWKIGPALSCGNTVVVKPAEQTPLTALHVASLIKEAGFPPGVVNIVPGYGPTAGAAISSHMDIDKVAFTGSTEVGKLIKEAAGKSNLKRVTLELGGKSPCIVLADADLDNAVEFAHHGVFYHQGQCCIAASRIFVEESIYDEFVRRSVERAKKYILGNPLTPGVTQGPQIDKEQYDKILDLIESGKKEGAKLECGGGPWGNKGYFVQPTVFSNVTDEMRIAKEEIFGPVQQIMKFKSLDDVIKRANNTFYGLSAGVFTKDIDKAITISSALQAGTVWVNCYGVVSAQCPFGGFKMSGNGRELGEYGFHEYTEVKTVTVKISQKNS
Active calls of the source: *; [ ] = remark or other dose. Unless noted, calls follow the shape of the dose curve; as a rule, active = well fitted inhibition curve with a large enough effect (not every such curve was filed as active); inconclusive = small, poorly fitted or top-dose-only effect, or another doubt; inactive = no such curve, though single readings can be large or run the other way. Unless noted, % is scaled to controls: 0 for no effect and ±100 for the full control effect.

Results for CC(=O)OCc1c(C(F)(F)F)nn(C)c1Sc1ccccc1 ?
PNC inhibitor: inconclusive; HPGD block: -3.4%; ALDH1A1 inh: 11.7%

Results for O=C(NCCSc1ccccc1)c1cccnc1 ?
PNC inhibitor: -14.6; HPGD block: -29.4%; ALDH1A1 inh: inconclusive

What do the screens show for `CCCn1c(SCC(=O)N2c3ccccc3CCc3ccccc32)nc2c1c(=O)n(C)c(=O)n2C`?
PNC inhibitor: inconclusive; HPGD block: -12.9%; ALDH1A1 inh: 11.2µM*

Results for CCCN=C1N/C(=C\c2ccco2)C(=O)N1c1ccccc1 ?
PNC inhibitor: inconclusive; HPGD block: -8.0%; ALDH1A1 inh: -9.5%

What do the screens show for `CC(CCC(=O)O)C1CCC2C3C(=O)CC4CC(=O)CC[C@@]4(C)C3CC(=O)[C@]12C` (some centres undefined)?
HPGD block: -14.4%; ALDH1A1 inh: -5.5%

Results for CC(Oc1ccc(C(=O)c2ccccc2)cc1)C(=O)Nc1ccc(S(N)(=O)=O)cc1 (centres undefined) ?
PNC inhibitor: -12.8; HPGD block: inconclusive; ALDH1A1 inh: 10µM*

Results for Cc1onc(-c2ccccc2)c1C(=O)N/N=C/c1cccc(O)c1 ?
PNC inhibitor: inconclusive; HPGD block: 28.2µM*; ALDH1A1 inh: -0.2%

How did Cc1ccc(NC(=O)COC(=O)CCC(=O)c2ccc(C(C)(C)C)cc2)c([N+](=O)[O-])c1 do in these assays?
PNC inhibitor: 14.1; HPGD block: -20.5%; ALDH1A1 inh: 0.501µM*

Results for O=C(CCc1nc(-c2ccc(Cl)cc2)no1)NCC1CCCO1 (centres undefined) ?
ALDH1A1 inh: 35.5µM*

How did COc1cc2ccccc2cc1C(=O)NC(=S)Nc1cc(C(=O)O)ccc1C do in these assays?
ALDH1A1 inh: 8.9%

How did O=C(Nc1ccccc1-c1nc2ccccc2s1)C1=COCCO1 do in these assays?
PNC inhibitor: -24.1; HPGD block: inconclusive; ALDH1A1 inh: 11.7%

What do the screens show for `CC(NC(=O)NC1CCCCC1)C(c1cccs1)N1CCN(C)CC1` (centres undefined)?
PNC inhibitor: 8.0; HPGD block: -6.6%; ALDH1A1 inh: 5.7%

What do the screens show for `COc1ccc(NC(=O)c2ccc(-c3ccc([N+](=O)[O-])cc3)o2)cc1`?
ALDH1A1 inh: 2.24µM*

How did O=C(CONS(=O)(=O)c1ccc(Cl)cc1)NCCNc1ncc(C(F)(F)F)cc1Cl do in these assays?
ALDH1A1 inh: 12.6µM*

Results for CC1=C2[C@@H]([C@H](C)CC[C@H]2/C=C(\C)C(=O)O)[C@H](O)C1 ?
HPGD block: -9.8%; ALDH1A1 inh: inconclusive

How did CCn1c(O)c(N=N)c2ccccc21 do in these assays?
ALDH1A1 inh: -4.5%

Results for Cc1ccc(C)c(/C=N/Nc2ccccn2)c1 ?
ALDH1A1 inh: 9.8%

What do the screens show for `O=C(c1ccco1)N1CCN(C(=O)N2CCCC2)CC1`?
ALDH1A1 inh: 5.0%

How did COc1ccc(C2C(C(=O)c3ccccc3)=C(C)Nc3nc4ccccc4n32)c(OC)c1 (centres undefined) do in these assays?
PNC inhibitor: 66.0; HPGD block: -9.7%; ALDH1A1 inh: 4.2%

What do the screens show for `CCOC(=O)C1=C(C)OC(N)=C(C#N)C1c1cc(Cl)c(OCC(N)=O)c(OC)c1` (centres undefined)?
PNC inhibitor: -20.3; HPGD block: -6.1%; ALDH1A1 inh: 8.4%

How did Cc1nnsc1C(=O)N/N=C/c1ccc(OC(F)(F)F)cc1 do in these assays?
ALDH1A1 inh: 11.3%

How did Cc1ccc(C(=O)C2CCN(CC(=O)N3CCN(c4ccc(F)cc4)CC3)CC2)cc1 do in these assays?
ALDH1A1 inh: -11.6%

Results for S=c1[nH]nc(COc2ccc(Cl)cc2)o1 ?
PNC inhibitor: 4.9; HPGD block: inconclusive; ALDH1A1 inh: 3.55µM*

How did COc1nc(N/N=C/c2ccc(C)cc2)nc(N2CCCCC2)n1 do in these assays?
PNC inhibitor: -7.8; HPGD block: -2.1%; ALDH1A1 inh: 13.1%

Results for COc1ccc(-n2nnnc2SCc2nc3ccccc3s2)cc1 ?
PNC inhibitor: -29.8; HPGD block: inconclusive; ALDH1A1 inh: inconclusive

What do the screens show for `COC(=O)N/N=C/c1ccc(OC(=O)c2ccco2)c(OC)c1`?
ALDH1A1 inh: 3.7%

How did Cc1c(Cc2ccccc2)sc(N)c1C(N)=O do in these assays?
PNC inhibitor: 30.7; HPGD block: 28.2µM*; ALDH1A1 inh: 15.8µM*

How did O=C(CCc1ccccc1)Nc1ccc(S(=O)(=O)N2CCCC2)cc1 do in these assays?
ALDH1A1 inh: 12.6µM*

Results for COc1cc(/C=N/NC(=O)c2cccnc2)ccc1OCC(=O)N1CCOCC1 ?
PNC inhibitor: inconclusive; ALDH1A1 inh: 6.5%

Screens: PubChem, National Center for Advancing Translational Sciences (NCATS)
